{
  "source": "PubChem BioAssay AID1047",
  "about": "(SRMLSC, 2008)",
  "note": "Out of some 1,500 compounds screened, about 1,400 (93%) were called active. The set was probably picked from earlier hits. Not all results are given here. Measured potencies and affinities stand elsewhere. Unmarked numbers belong to inactive results. The rule behind the calls is not given here.",
  "data": [
    {"assay": "viability of PTEN-deleted HCT116 cells – cell-based, HCT116 PTEN knockout, dose response (AID 1047)", "conditions": "CellTiter-Glo, 60 h; series mostly up to 30 µM; viability: at the top concentration", "units": {"viability": "%"}, "values": [
      {"smiles": "Cc1sc2c(=O)n3c(nc2c1C(=O)NCCCN1CCOCC1)CCCCC3", "viability": 83.3},
      {"smiles": "CC(=O)ON1C(C)(C)CC(OC(=O)c2ccccc2)CC1(C)C", "viability": 91.2},
      {"smiles": "O=C(COC(=O)c1cccnc1Nc1cccc(C(F)(F)F)c1)NCc1ccc2c(c1)OCO2", "viability": 100},
      {"smiles": "CC(C)c1cc(=O)oc2c3c4c(cc12)CCCN4CCC3", "viability": 88.1},
      {"smiles": "CNC(=S)N/N=C(\\C)c1ccc(N2CCOCC2)cc1", "viability": 95.4},
      {"smiles": "O=S(=O)(NCCc1csc(-c2cccnc2)n1)c1ccc2c(c1)OCCO2", "viability": 100},
      {"smiles": "COc1ccc(CCn2c(N)c(C(=O)NCc3ccco3)c3nc4ccccc4nc32)cc1OC", "viability": 82.2},
      {"smiles": "C=CCNc1nnc(SC2CC(=O)N(c3ccc(OC)cc3)C2=O)s1", "note": "(centres undefined)", "viability": 99.3},
      {"smiles": "OCCn1c(C(F)(F)F)nc2ccccc21", "viability": 104},
      {"smiles": "O=C(Nc1ccccc1Cl)NC1(C(=O)N2CCCC2)CCCCC1", "viability": 106},
      {"smiles": "O=C(N/N=C/c1ccc(O)c(O)c1O)/C(=C/c1ccc([N+](=O)[O-])cc1)NC(=O)c1ccccc1", "viability": 81.5},
      {"smiles": "Cc1ccccc1NC(=O)c1ccc2c(c1)OCCO2", "viability": 91.1},
      {"smiles": "O=C(NNc1nc2cc3c(cc2s1)OCO3)c1cccc(F)c1", "viability": 92.5},
      {"smiles": "COc1cccc(OCC(=O)NN=C2c3ccccc3-c3ccccc32)c1", "viability": 105},
      {"smiles": "COc1ccc(C(=O)OC2CCN(c3ncc(C(F)(F)F)cc3Cl)CC2)cc1", "viability": 97.8},
      {"smiles": "O=C1[C@H]2[C@H]3[C@H](O)[C@H](O)C/C(=N\\OC[C@@H](O)COCc4ccco4)[C@@H]3CC[C@H]2C(=O)N1c1ccc(F)cc1F", "viability": 107},
      {"smiles": "COC(=O)COc1ccc(S(=O)(=O)NCc2ccncc2)cc1", "viability": 111},
      {"smiles": "c1ccc2c(c1)CCCC2C1=NCCN1", "note": "(centres undefined)", "viability": 94.9},
      {"smiles": "CC(C[N+](C)(C)C)OC(N)=O", "note": "(centres undefined)", "viability": 102},
      {"smiles": "CCOc1c(OC)ccc2c3c(c(=O)oc12)CCCC3", "viability": 95.5},
      {"smiles": "OC1C2CN3CCN(C2)CC1(Cc1ccccc1)C3", "note": "(centres undefined)", "viability": 88.9},
      {"smiles": "Cc1cc(NC(=O)c2sc(Nc3cccc(C(F)(F)F)c3)nc2N)no1", "viability": 86.6},
      {"smiles": "Cc1[nH]nc2c1C(c1ccsc1C)C(C#N)=C(N)O2", "note": "(centres undefined)", "viability": 89.2},
      {"smiles": "CCC(C)C1C(C#N)=C(N)Oc2n[nH]c(C)c21", "note": "(centres undefined)", "viability": 80.5},
      {"smiles": "CCOC(=O)N1CCN(C(=O)c2nn(-c3ccc(C)cc3)c(=O)c3c2c2ccccc2n3C)CC1", "viability": 89.2},
      {"smiles": "COc1ccc(C(=O)OCC(=O)c2cc(OC)ccc2OC)c(OC)c1", "viability": 89.9},
      {"smiles": "CCOc1ccc(N(CC(=O)NC2CCCCCC2)S(=O)(=O)c2c(C)noc2C)cc1", "viability": 96.9},
      {"smiles": "CCCCCn1c(Sc2ccccc2)nc2c1c(=O)[nH]c(=O)n2C", "viability": 81.8},
      {"smiles": "CCN(CCNC(=O)Nc1ccc(Cl)cc1)c1ccccc1", "viability": 99.6},
      {"smiles": "O=C(c1nnc(Cc2ccc(Cl)cc2)o1)N1CCc2ccccc2C1", "viability": 98.8},
      {"smiles": "CN(C)S(=O)(=O)c1cccc(NC(=O)COC(=O)c2cccc(S(=O)(=O)N3CCc4ccccc4C3)c2)c1", "viability": 96.8},
      {"smiles": "CCOC(=O)c1[nH]c2ccc(OC)cc2c1NC(=S)N1CCN(c2ccccc2)CC1", "viability": 88.3},
      {"smiles": "Cc1cc(C)n(C(=O)CNc2ccc(C)c(C)c2)n1", "viability": 92.2},
      {"smiles": "O=C(NCc1ccco1)C1CCN(S(=O)(=O)Cc2ccccc2)CC1", "viability": 98.2},
      {"smiles": "COc1ccc(Nc2oc(COc3ccc(Cl)cc3)nc2C#N)cc1", "viability": 90.4},
      {"smiles": "COc1ccc(-c2cc(C(F)F)n3ncc(C(=O)n4ccnc4C)c3n2)cc1", "viability": 89.9},
      {"smiles": "COC(=O)C1=C(C)N(c2ccc(F)c(Cl)c2)C(=O)C1", "viability": 82.7},
      {"smiles": "COc1cc(SC#N)ccc1N=Cc1c(C)[nH]n(-c2cccc3ccccc23)c1=O", "viability": 82.9},
      {"smiles": "COc1ccccc1CN=Cc1[nH]c2ccc(Br)c(Cl)c2c1O", "viability": 89.1},
      {"smiles": "CCOC(=O)c1c(C2COc3ccccc3O2)csc1NC(=O)c1ccccc1", "note": "(centres undefined)", "viability": 84.2},
      {"smiles": "O=C(CSc1ncnc2c1nnn2-c1ccc(F)cc1)NCC1CCCO1", "note": "(centres undefined)", "viability": 86.8},
      {"smiles": "COC(=O)Nc1nc2c(s1)CCCC2", "viability": 96.2},
      {"smiles": "Cc1cc(C)c2c(=O)n(CC(=O)NCCCN3CCOCC3)sc2n1", "viability": 90.3},
      {"smiles": "CN1/C(=C\\C(=S)NC(=O)c2ccc([N+](=O)[O-])cc2)C(C)(C)c2ccccc21", "viability": 87.3},
      {"smiles": "COc1ccc(NC(=O)CCCn2c(=O)c3sccc3n(Cc3ccccc3)c2=O)cc1", "viability": 94},
      {"smiles": "COC(=O)C1=C(C)N(Cc2ccco2)C(=O)N[C@@H]1c1cccc(C(F)(F)F)c1", "viability": 84.9},
      {"smiles": "CC(C)(C)c1ccc(CNc2ccc([N+](=O)[O-])cn2)cc1", "viability": 95},
      {"smiles": "Cc1cc(Nc2ccccc2)nn1C(=O)c1ccccc1", "viability": 91.5},
      {"smiles": "O=C(NCCOc1ccccc1)C(c1ccccc1)c1ccccc1", "viability": 98.4},
      {"smiles": "COc1ccc(C(=O)CCN2CCCCCC2)cc1", "viability": 85.5},
      {"smiles": "CCCCNS(=O)(=O)c1ccc2nc(-c3cccnc3)cc(C(=O)NC3CC3)c2c1", "viability": 89.9},
      {"smiles": "CCN(CC)S(=O)(=O)c1ccc(-c2nnc(SCc3nnc(-c4ccccc4)o3)o2)cc1", "viability": 90.7},
      {"smiles": "C=C1C(O)C[C@H]2C(=C)CCC3[C@H](OC(=O)[C@]3(O)CO)[C@@H]12", "note": "(some centres undefined)", "viability": 97.3},
      {"smiles": "O=S(=O)(c1cccc2ccccc12)N1CCSC1", "viability": 99.6},
      {"smiles": "COCCn1c(=NC(=O)CSCC(=O)Nc2cc(C)on2)sc2cc(C(=O)OC)ccc21", "viability": 99.8},
      {"smiles": "O=C(CCNc1cc(Cl)cc(Cl)c1)c1ccco1", "viability": 92.8},
      {"smiles": "c1ccc(-c2cc3n(c2)CCc2ccccc2-3)cc1", "viability": 87.2},
      {"smiles": "[N-]=[N+]=NC1C[C@H](n2ccc(=O)[nH]c2=O)O[C@@H]1CO", "note": "(some centres undefined)", "viability": 102},
      {"smiles": "O=C(Nc1cccc(C(F)(F)F)c1)NC1CCCCC1", "viability": 83.1}
    ]}
  ]
}
